Reference: the supplement of paper PMC8728848
Shown is part of a subset that was picked to be rich in the strongest signals.

Legend:
Experiment in all cases: glycan array binding signal (z-score within array); higher = stronger binding
Conditions in all cases: glycan notation: IUPAC condensed, linker removed
Fuc(a1-2)Gal(b1-3)GlcNAc = molecular target: Fuc(a1-2)Gal(b1-3)GlcNAc
Method in brief: (§1)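 Glycan array data were curated from 3228 arrays in the Consortium for Functional Glycomics database and kept only where the protein sequence was available. Glycan names were converted to IUPAC-condensed notation, and columns mapping to the same glycan were averaged. The binding signal is a within-array Z-score, averaged across arrays of the same protein sequence at different concentrations or buffers and across linkers. Negative Z-scores can be read as non-binding.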

[1] = molecular target: Fuc(a1-2)[Gal(a1-4)]Gal(b1-4)GlcNAc
Method in brief: as §1

[2] = molecular target: Fuc(a1-2)[GalNAc(a1-3)]Gal(b1-4)Glc
Method in brief: as §1

[3] = molecular target: Fuc(a1-2)[GalNAc(a1-3)]Gal(b1-4)GlcNAc
Method in brief: as §1

[4] = molecular target: Fuc(a1-2)[GalNAc(b1-3)]Gal
Method in brief: as §1

Gal(a1-2)Gal = molecular target: Gal(a1-2)Gal
Method in brief: as §1

Gal(a1-3)Gal(b1-4)Glc = molecular target: Gal(a1-3)Gal(b1-4)Glc
Method in brief: as §1

[5] = molecular target: Gal(a1-3)Gal(b1-4)[Fuc(a1-3)]GlcNAc
Method in brief: as §1

[6] = molecular target: Gal(a1-3)[Gal(a1-4)]Gal(b1-4)GlcNAc
Method in brief: as §1

Gal(a1-4)GlcNAc = molecular target: Gal(a1-4)GlcNAc
Method in brief: as §1

Gal(a1-6)Glc = molecular target: Gal(a1-6)Glc
Method in brief: as §1

Gal(b1-3)Gal = molecular target: Gal(b1-3)Gal
Method in brief: as §1

[7] = molecular target: Gal(b1-4)GlcNAc(b1-6)Gal(b1-4)GlcNAc(b1-6)GalNAc
Method in brief: as §1

Glc(a1-4)Glc = molecular target: Glc(a1-4)Glc
Method in brief: as §1

GlcA(b1-3)Gal = molecular target: GlcA(b1-3)Gal
Method in brief: as §1

[8] = molecular target: GlcNAc(a1-3)Gal(b1-4)GlcNAc
Method in brief: as §1

[9] = molecular target: Man(a1-2)Man(a1-2)Man(a1-6)[Man(a1-3)]Man
Method in brief: as §1

Man(a1-2)Man(a1-3)Man = molecular target: Man(a1-2)Man(a1-3)Man
Method in brief: as §1

[10] = molecular target: Man(a1-2)Man(a1-3)[Man(a1-2)Man(a1-6)]Man(a1-6)[Man(a1-2)Man(a1-2)Man(a1-3)]Man(b1-4)GlcNAc(b1-4)GlcNAc
Method in brief: as §1

[11] = molecular target: Man(a1-2)Man(a1-6)[Man(a1-3)]Man(a1-6)[Man(a1-2)Man(a1-2)Man(a1-3)]Man(b1-4)GlcNAc(b1-4)GlcNAc
Method in brief: as §1

[12] = molecular target: Neu5Ac(a2-3)Gal(b1-3)[Neu5Ac(a2-6)]GalNAc
Method in brief: as §1

Neu5Gc(a2-3)Gal(b1-4)Glc = molecular target: Neu5Gc(a2-3)Gal(b1-4)Glc
Method in brief: as §1

B1: PA-IL (Pseudomonas aeruginosa) (protein)
chain: AWKGEVLANNEAGQVTSIIYNPGDVITIVAAGWASYGPTQKWGPQGDREHPDQGLICHDAFCGALVMKIGNSGTIPVNTGLFRWVAPNNVQGAITLIYNDVPGTYGNNSGSFSVNIGKDQS
Fuc(a1-2)Gal(b1-3)GlcNAc
  glycan array binding signal (z-score): -0.365
[1]
  glycan array binding signal (z-score): 3.69
[2]
  glycan array binding signal (z-score): 0.183
[3]
  glycan array binding signal (z-score): 0.174
[4]
  glycan array binding signal (z-score): -0.363
Gal(a1-2)Gal
  glycan array binding signal (z-score): 4.77
Gal(a1-3)Gal(b1-4)Glc
  glycan array binding signal (z-score): 3.73
[5]
  glycan array binding signal (z-score): 4.11
[6]
  glycan array binding signal (z-score): 3.92
Gal(a1-4)GlcNAc
  glycan array binding signal (z-score): 3.15
Gal(a1-6)Glc
  glycan array binding signal (z-score): 1.53
Gal(b1-3)Gal
  glycan array binding signal (z-score): -0.271
[7]
  glycan array binding signal (z-score): 0.234
Glc(a1-4)Glc
  glycan array binding signal (z-score): -0.365
GlcA(b1-3)Gal
  glycan array binding signal (z-score): -0.365
[8]
  glycan array binding signal (z-score): -0.365
[9]
  glycan array binding signal (z-score): -0.365
Man(a1-2)Man(a1-3)Man
  glycan array binding signal (z-score): -0.365
[10]
  glycan array binding signal (z-score): -0.357
[11]
  glycan array binding signal (z-score): -0.364
[12]
  glycan array binding signal (z-score): -0.365
Neu5Gc(a2-3)Gal(b1-4)Glc
  glycan array binding signal (z-score): -0.364
